Data reported in PubChem BioAssay (EPA / NIEHS).
Inconclusive results are not listed. The source made the active and inactive calls. How the source made its calls: active means hit-call score of the fitted dose curve at least 0.9, where 1 is the maximum; inconclusive means response in the unintended direction; inactive means score below 0.9.

Each compound was assayed against Glucocorticoid receptor (Homo sapiens) (UniProt P04150) (assay: ATG_GR_TRANS: Attagene TRANS-FACTORIAL HepG2 Assay for human Glucocorticoid Receptor (GR) (AID 2282978;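 further: activators score as hits since higher reporter transcript over DMSO is fitted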)). Settings: HepG2 Attagene TRANS GR reporter, mRNA transcription.
Sequence of Glucocorticoid receptor (Homo sapiens) (P04150 whole entry, looked up, the tested form may be a part): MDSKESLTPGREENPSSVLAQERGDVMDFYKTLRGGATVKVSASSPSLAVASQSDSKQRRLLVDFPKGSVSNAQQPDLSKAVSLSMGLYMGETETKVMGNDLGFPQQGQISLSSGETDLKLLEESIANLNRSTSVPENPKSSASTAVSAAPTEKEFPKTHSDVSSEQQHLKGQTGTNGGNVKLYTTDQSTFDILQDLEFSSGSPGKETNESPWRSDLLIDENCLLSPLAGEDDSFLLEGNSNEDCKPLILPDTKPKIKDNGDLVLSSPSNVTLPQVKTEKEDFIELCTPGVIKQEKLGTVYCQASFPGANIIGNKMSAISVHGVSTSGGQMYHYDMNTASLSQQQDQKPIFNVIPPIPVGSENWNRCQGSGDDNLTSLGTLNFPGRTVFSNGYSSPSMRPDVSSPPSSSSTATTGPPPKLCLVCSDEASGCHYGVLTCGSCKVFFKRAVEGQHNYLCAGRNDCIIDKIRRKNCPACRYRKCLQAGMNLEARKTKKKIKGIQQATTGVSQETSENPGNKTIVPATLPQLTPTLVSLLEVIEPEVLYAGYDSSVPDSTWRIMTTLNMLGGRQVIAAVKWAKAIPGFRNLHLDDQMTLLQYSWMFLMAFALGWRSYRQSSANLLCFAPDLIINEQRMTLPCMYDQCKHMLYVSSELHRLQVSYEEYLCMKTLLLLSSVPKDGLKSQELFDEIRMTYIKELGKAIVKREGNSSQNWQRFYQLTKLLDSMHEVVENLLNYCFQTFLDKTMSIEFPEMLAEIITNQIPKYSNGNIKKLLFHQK
Method in brief: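 Exogenous NR-GAL4 fusion activity was assessed through induced GAL4-UAS reporter transcripts in transfected human HepG2 cells, quantified after 24 h by RT-PCR and fluorescent capillary electrophoresis with DMSO as baseline.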
With `C=C(C)CCO` the outcome was “inactive”. For `CCC(C)OC(=O)c1ccc(O)cc1` (stereo not given), the outcome was “inactive”. For `CC(=O)[C@H]1[C@H](C#N)C[C@H]2[C@@H]3CC=C4C[C@@H](O)CC[C@]4(C)[C@H]3CC[C@@]21C`, the outcome was “inactive”. For `CCCOC(=O)CCCCC(=O)OCCC`, the outcome was “inactive”. For `CNC(=S)NN`, the outcome was “inactive”. For `CCCCCCCCCCCCCCCC(=O)OCC`, the outcome was “inactive”. For `O=C(O)CCCC[C@@H]1SC[C@@H]2NC(=O)N[C@@H]21`, the outcome was “inactive”. With `CC(=O)OCC(=O)[C@@]12N=C(C)O[C@@H]1C[C@H]1[C@@H]3CCC4=CC(=O)C=C[C@]4(C)[C@H]3[C@@H](O)C[C@@]12C` the AC50 was 82.7 nM (active). For `Cc1ccc([N+](=O)[O-])cc1S(=O)(=O)O`, the outcome was “inactive”. With `CC=CC(=O)N(CC)c1ccccc1C` the outcome was “inactive”. In the case of `Nc1ccc2cc3ccccc3cc2c1`, the outcome is reported as “inactive”. With `CN(C)CCCN(C)C` the outcome was “inactive”. `O=C(Nc1ccccc1)c1ccccc1O` was tested, and the outcome was “inactive”. In the case of `CCCCCC/C=C/C=O`, the outcome is reported as “inactive”. `CC1(C)O[C@@H]2C[C@H]3[C@@H]4C[C@H](F)C5=CC(=O)CC[C@]5(C)[C@H]4[C@@H](O)C[C@]3(C)[C@]2(C(=O)CO)O1` was tested, and the AC50 was 72.8 nM (active). In the case of `O=C1CCCN1CCO`, the outcome is reported as “inactive”. `C=CC(C)(CCC=C(C)C)OC(=O)CC(C)C` (stereo not given) was tested, and the outcome was “inactive”. `CCCCCCCOC(=O)CCC` was tested, and the outcome was “inactive”. With `O=c1cc(-c2ccccc2)oc2ccccc12` the outcome was “inactive”. With `O=C(c1ccccc1)c1ccc(O)c(O)c1O` the outcome was “inactive”. For `CC(=O)NS(=O)(=O)c1ccc(N)cc1`, the outcome was “inactive”. In the case of `C=C(C)C(=O)OCCO`, the outcome is reported as “inactive”. With `C[C@]12CCC(=O)C=C1CC[C@@H]1[C@@H]2C(=O)C[C@@]2(C)[C@H]1CC[C@]2(O)C(=O)CO` the outcome was “inactive”. For `COc1cc(NC(=O)CC(C)=O)c(OC)cc1Cl`, the outcome was “inactive”. In the case of `O=c1[nH]nc(-c2ccc([N+](=O)[O-])o2)o1`, the outcome is reported as “inactive”. With `Nc1ccc(N=Nc2ccccc2)c(N)n1` the outcome was “inactive”. With `CC(C)(C)c1ccc(N)cc1` the outcome was “inactive”. In the case of `C=CC=CC=CCCCCC`, the outcome is reported as “inactive”. For `O=C1c2ccccc2C(=O)C1c1nc2ccccc2c(Br)c1O`, the outcome was “inactive”. For `c1ccc(-c2ccccn2)nc1`, the outcome was “inactive”. `CC(=O)OCCC1CCCCC1` was tested, and the outcome was “inactive”. `CCCCC/C=C\CCC=O` was tested, and the outcome was “inactive”. In the case of `CC(C)(C)C1CCCCC1=O` (stereo not given), the outcome is reported as “inactive”. `CC1(C)O[C@@H]2C[C@H]3[C@@H]4C[C@H](F)C5=CC(=O)C=C[C@]5(C)[C@@]4(F)[C@@H](O)C[C@]3(C)[C@]2(C(=O)CO)O1` was tested, and the AC50 was 52.5 nM (active). With `CC1OC1C1CCC2(C)OC2C1` (stereo not given) the outcome was “inactive”. For `CCOC(=O)Cc1cccc2ccccc12`, the outcome was “inactive”. For `COc1ccc2nc(N)sc2c1`, the outcome was “inactive”. `CC(=O)OC1C2(C)CCC(C2)C1(C)C` (stereo not given) was tested, and the outcome was “inactive”. In the case of `COc1ccc(-c2coc3cc(O)ccc3c2=O)cc1`, the outcome is reported as “inactive”. With `C=C(C)c1cccc(C(C)(C)N=C=O)c1` the outcome was “inactive”.

Each compound was assayed against Oxysterols receptor LXR-alpha (Homo sapiens) (UniProt Q13133) (assay: ATG_LXRa_TRANS: Attagene TRANS-FACTORIAL HepG2 Assay for human Liver X Receptor alpha (LXRa) (AID 2282980)). Settings: HepG2 Attagene TRANS reporter, LXRa transactivation.
Sequence of Oxysterols receptor LXR-alpha (Homo sapiens) (Q13133 whole entry, looked up, the tested form may be a part): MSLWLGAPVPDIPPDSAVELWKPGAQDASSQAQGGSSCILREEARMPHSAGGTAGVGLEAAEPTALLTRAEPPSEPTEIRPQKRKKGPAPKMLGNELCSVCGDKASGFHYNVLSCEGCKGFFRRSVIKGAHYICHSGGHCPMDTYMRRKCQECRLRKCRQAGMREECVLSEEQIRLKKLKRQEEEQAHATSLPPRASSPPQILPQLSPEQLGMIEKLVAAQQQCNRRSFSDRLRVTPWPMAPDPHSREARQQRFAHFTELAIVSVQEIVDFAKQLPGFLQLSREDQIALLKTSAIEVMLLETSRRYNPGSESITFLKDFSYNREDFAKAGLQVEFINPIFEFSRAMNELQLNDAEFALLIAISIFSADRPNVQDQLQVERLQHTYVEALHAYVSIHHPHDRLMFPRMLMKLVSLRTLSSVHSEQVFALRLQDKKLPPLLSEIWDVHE
Method in brief: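 Read-out: reporter transcript levels by RT-PCR plus capillary electrophoresis, fluorescence intensity. Transiently transfected HepG2, exogenous NR-GAL4 chimera, GAL4-UAS reporters; 24 h compound exposure. Activity = increase over DMSO negative control.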
With `C=C(C)CCO` the outcome was “inactive”. For `CCC(C)OC(=O)c1ccc(O)cc1` (stereo not given), the outcome was “inactive”. `CC(=O)[C@H]1[C@H](C#N)C[C@H]2[C@@H]3CC=C4C[C@@H](O)CC[C@]4(C)[C@H]3CC[C@@]21C` was tested, and the outcome was “inactive”. `CCCOC(=O)CCCCC(=O)OCCC` was tested, and the outcome was “inactive”. `CNC(=S)NN` was tested, and the outcome was “inactive”. In the case of `CCCCCCCCCCCCCCCC(=O)OCC`, the outcome is reported as “inactive”. For `O=C(O)CCCC[C@@H]1SC[C@@H]2NC(=O)N[C@@H]21`, the outcome was “inactive”. With `CC(=O)OCC(=O)[C@@]12N=C(C)O[C@@H]1C[C@H]1[C@@H]3CCC4=CC(=O)C=C[C@]4(C)[C@H]3[C@@H](O)C[C@@]12C` the outcome was “inactive”. For `Cc1ccc([N+](=O)[O-])cc1S(=O)(=O)O`, the outcome was “inactive”. `CC=CC(=O)N(CC)c1ccccc1C` was tested, and the outcome was “inactive”. In the case of `Nc1ccc2cc3ccccc3cc2c1`, the outcome is reported as “inactive”. In the case of `CN(C)CCCN(C)C`, the outcome is reported as “inactive”. In the case of `O=C(Nc1ccccc1)c1ccccc1O`, the outcome is reported as “inactive”. With `CCCCCC/C=C/C=O` the outcome was “inactive”. In the case of `CC1(C)O[C@@H]2C[C@H]3[C@@H]4C[C@H](F)C5=CC(=O)CC[C@]5(C)[C@H]4[C@@H](O)C[C@]3(C)[C@]2(C(=O)CO)O1`, the outcome is reported as “inactive”. With `O=C1CCCN1CCO` the outcome was “inactive”. `C=CC(C)(CCC=C(C)C)OC(=O)CC(C)C` (stereo not given) was tested, and the outcome was “inactive”. In the case of `CCCCCCCOC(=O)CCC`, the outcome is reported as “inactive”. For `O=c1cc(-c2ccccc2)oc2ccccc12`, the outcome was “inactive”. `O=C(c1ccccc1)c1ccc(O)c(O)c1O` was tested, and the outcome was “inactive”. In the case of `CC(=O)NS(=O)(=O)c1ccc(N)cc1`, the outcome is reported as “inactive”. With `C=C(C)C(=O)OCCO` the outcome was “inactive”. In the case of `C[C@]12CCC(=O)C=C1CC[C@@H]1[C@@H]2C(=O)C[C@@]2(C)[C@H]1CC[C@]2(O)C(=O)CO`, the outcome is reported as “inactive”. For `COc1cc(NC(=O)CC(C)=O)c(OC)cc1Cl`, the outcome was “inactive”. In the case of `O=c1[nH]nc(-c2ccc([N+](=O)[O-])o2)o1`, the outcome is reported as “inactive”. With `Nc1ccc(N=Nc2ccccc2)c(N)n1` the outcome was “inactive”. `CC(C)(C)c1ccc(N)cc1` was tested, and the outcome was “inactive”. In the case of `C=CC=CC=CCCCCC`, the outcome is reported as “inactive”. With `O=C1c2ccccc2C(=O)C1c1nc2ccccc2c(Br)c1O` the outcome was “inactive”. `c1ccc(-c2ccccn2)nc1` was tested, and the outcome was “inactive”. For `CC(=O)OCCC1CCCCC1`, the outcome was “inactive”. In the case of `CCCCC/C=C\CCC=O`, the outcome is reported as “inactive”. For `CC(C)(C)C1CCCCC1=O` (stereo not given), the outcome was “inactive”. In the case of `CC1(C)O[C@@H]2C[C@H]3[C@@H]4C[C@H](F)C5=CC(=O)C=C[C@]5(C)[C@@]4(F)[C@@H](O)C[C@]3(C)[C@]2(C(=O)CO)O1`, the outcome is reported as “inactive”. For `CC1OC1C1CCC2(C)OC2C1` (stereo not given), the outcome was “inactive”. In the case of `CCOC(=O)Cc1cccc2ccccc12`, the outcome is reported as “inactive”. In the case of `COc1ccc2nc(N)sc2c1`, the outcome is reported as “inactive”. In the case of `CC(=O)OC1C2(C)CCC(C2)C1(C)C` (stereo not given), the outcome is reported as “inactive”. For `COc1ccc(-c2coc3cc(O)ccc3c2=O)cc1`, the outcome was “inactive”. In the case of `C=C(C)c1cccc(C(C)(C)N=C=O)c1`, the outcome is reported as “inactive”.
